# This is part of a sample that, as a whole, favours compounds with a hit. Of some 79,000 tested, about 15% had one in any assay. Values without a mark were called inactive. Calls of active or inactive are those of the source. Cut-off read from the data, not from the text of the source: active = growth inhibition above about 70%; inactive = the rest.
# Tests used:
# [1] = NCI Yeast Anticancer Drug Screen. Data for the wt1 strain (AID 149);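 note: 0% = growth of vehicle-treated wt1 cultures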; conditions: S. cerevisiae wt1 strain (SPY 50644) growth inhibition, stronger effect = higher value
# In short: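 Growth inhibition read against vehicle controls after compound exposure of the wt1 yeast strain.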
# [2] = NCI Yeast Anticancer Drug Screen. Data for the rad50EPP+ strain (AID 151);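 note: 0% = growth of vehicle-treated control cultures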; conditions: S. cerevisiae rad50 mutant strain, stronger effect = higher value
# In short: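 Yeast strain carrying rad50 alteration (rad50EPP+) exposed to compounds; growth inhibition measured relative to vehicle-treated controls.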
# [3] = NCI Yeast Anticancer Drug Screen. Data for the mgt1 strain (AID 153); conditions: S. cerevisiae mgt1 mutant growth inhibition, stronger effect = higher value
# In short: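 Yeast mgt1 strain (DNA repair/cell-cycle alteration panel) exposed to compounds; growth inhibition measured relative to vehicle-treated controls.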
# [4] = NCI Yeast Anticancer Drug Screen. Data for the rad50 strain (AID 155);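 note: 0% = growth of vehicle-only cultures of the same strain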; conditions: S. cerevisiae rad50 strain growth inhibition, stronger effect = higher value
# In short: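 Readout: growth inhibition relative to vehicle-treated cultures. Compound exposure was carried out in a genetically defined yeast strain deficient in DNA damage repair.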
# [5] = NCI Yeast Anticancer Drug Screen. Data for the mec2-1 strain (AID 157); conditions: S. cerevisiae mec2-1 strain, stronger effect = higher value
# In short: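 mec2-1 yeast strain, carrying an alteration in DNA damage repair or cell cycle control, was exposed to compounds; growth inhibition was measured relative to vehicle-treated controls.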
# [6] = NCI Yeast Anticancer Drug Screen. Data for the rad14 strain (AID 159);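 note: 0% = growth of vehicle-treated control cultures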; conditions: S. cerevisiae rad14 strain growth inhibition, stronger effect = higher value
# In short: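 Growth inhibition vs vehicle controls; genetically altered yeast strain (DNA damage repair defect) treated with test compounds.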
# [7] = NCI Yeast Anticancer Drug Screen. Data for the sgs1 mgt1 strain (AID 161);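 note: 0% = growth of cultures given vehicle only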; conditions: S. cerevisiae sgs1 mgt1 strain, stronger effect = higher value
# In short: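 Percent growth inhibition was derived by comparing compound-exposed mutant yeast with vehicle-exposed cultures. The strain carries alterations in DNA damage repair.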
# [8] = NCI Yeast Anticancer Drug Screen. Data for the CLN2oe strain (AID 163);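 note: 0% = growth of vehicle-only control cultures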; conditions: S. cerevisiae CLN2oe strain, stronger effect = higher value
# In short: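 Yeast cells carrying a defined cell-cycle control alteration were exposed to test compounds. Growth inhibition was scored against vehicle-treated control cultures.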
# [9] = NCI Yeast Anticancer Drug Screen. Data for the cln2 rad14 strain (AID 165);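 note: 0% = growth equal to vehicle treated cultures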; conditions: S. cerevisiae cln2 rad14 strain, stronger effect = higher value
# In short: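 Yeast carrying cln2 and rad14 alterations (cell cycle control and DNA damage repair) were exposed to compounds. Growth inhibition was measured against vehicle-treated controls.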
# [10] = NCI Yeast Anticancer Drug Screen. Data for the bub3 strain (AID 167); conditions: S. cerevisiae bub3 mutant strain, stronger effect = higher value
# In short: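 Readout: yeast growth inhibition, expressed relative to vehicle-only wells. The test organism is a mutant strain from a panel with lesions in DNA repair or checkpoint genes.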
# [11] = NCI Yeast Anticancer Drug Screen. Data for the wt2 strain (AID 169);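 note: 0% = growth of vehicle-treated yeast cultures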; conditions: S. cerevisiae wt2 strain growth inhibition, stronger effect = higher value
# In short: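 Yeast cells were exposed to test compounds, and growth inhibition was measured relative to vehicle-treated controls.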
# [12] = NCI Yeast Anticancer Drug Screen. Data for the mlh1 strain (AID 171);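 note: 0% = growth of vehicle-treated control cultures of the same strain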; conditions: S. cerevisiae mlh1 strain growth inhibition, stronger effect = higher value
# In short: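 Yeast carrying a defined genetic alteration in DNA damage repair or cell cycle control were exposed to test compounds. Growth inhibition was measured relative to vehicle-treated controls.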
# [13] = NCI Yeast Anticancer Drug Screen. Data for the sgs1 strain (AID 173);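 note: 0% = growth of vehicle-only control cultures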; conditions: S. cerevisiae sgs1 mutant, stronger effect = higher value
# In short: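 Yeast mutant strains carrying defined defects in DNA damage repair or cell cycle control were exposed to test compounds. Growth inhibition was scored against vehicle-treated controls.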
# [14] = NCI Yeast Anticancer Drug Screen. Data for the mlh1 rad18 strain (AID 175); conditions: S. cerevisiae mlh1 rad18 strain growth inhibition, stronger effect = higher value
# In short: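 Growth inhibition of the yeast strain was measured after compound exposure and expressed relative to vehicle-treated controls. The strain carries defined defects in DNA damage repair.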
# [15] = NCI Yeast Anticancer Drug Screen. Data for the rad18 strain (AID 177); conditions: S. cerevisiae rad18 mutant growth inhibition, stronger effect = higher value
# In short: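 Yeast carrying a defined DNA damage repair alteration were exposed to compounds. Growth inhibition was expressed relative to vehicle-treated controls.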
# [16] = at 5.0 µM (retest, dose inferred, filed as 0.5)
# [17] = at 50.0 µM (retest, dose inferred, filed as 5.0)
smiles,measurement,setting,value
c1ccc(Cc2cc(-c3ccccc3)n[nH]2)cc1,growth inhibition,[1]; at 1.2 µM,-6%
same,growth inhibition,[1]; at 3.7 µM,-10%
same,growth inhibition,[1]; at 11.0 µM,-15%
same,growth inhibition,[1]; at 33.0 µM,-16%
same,growth inhibition,[1]; at 100.0 µM,44%
same,growth inhibition,[2]; at 1.2 µM,-3%
same,growth inhibition,[2]; at 3.7 µM,1%
same,growth inhibition,[2]; at 11.0 µM,5%
same,growth inhibition,[2]; at 33.0 µM,22%
same,growth inhibition,[2]; at 100.0 µM,58%
same,growth inhibition,[3]; at 1.2 µM,-4%
same,growth inhibition,[3]; at 3.7 µM,-8%
same,growth inhibition,[3]; at 11.0 µM,-11%
same,growth inhibition,[3]; at 33.0 µM,8%
same,growth inhibition,[3]; at 100.0 µM,50%
same,growth inhibition,[4]; at 1.2 µM,-10%
same,growth inhibition,[4]; at 3.7 µM,-19%
same,growth inhibition,[4]; [16],-136%
same,growth inhibition,[4]; at 11.0 µM,7%
same,growth inhibition,[4]; at 33.0 µM,5%
same,growth inhibition,[4]; [17],31%
same,growth inhibition,[4]; at 50.0 µM,97% (active)
same,growth inhibition,[4]; at 100.0 µM,60%
same,growth inhibition,[5]; at 1.2 µM,2%
same,growth inhibition,[5]; at 3.7 µM,-4%
same,growth inhibition,[5]; [16],-51%
same,growth inhibition,[5]; at 11.0 µM,-23%
same,growth inhibition,[5]; at 33.0 µM,-11%
same,growth inhibition,[5]; [17],-13%
same,growth inhibition,[5]; at 50.0 µM,97% (active)
same,growth inhibition,[5]; at 100.0 µM,43%
same,growth inhibition,[6]; at 1.2 µM,-3%
same,growth inhibition,[6]; at 3.7 µM,-4%
same,growth inhibition,[6]; at 11.0 µM,-7%
same,growth inhibition,[6]; at 33.0 µM,6%
same,growth inhibition,[6]; at 100.0 µM,58%
same,growth inhibition,[7]; [16],-64%
same,growth inhibition,[7]; [17],46%
same,growth inhibition,[7]; at 50.0 µM,89.8% (active)
same,growth inhibition,[8]; at 1.2 µM,-8%
same,growth inhibition,[8]; at 3.7 µM,-8%
same,growth inhibition,[8]; at 11.0 µM,-14%
same,growth inhibition,[8]; at 33.0 µM,0%
same,growth inhibition,[8]; at 100.0 µM,55%
same,growth inhibition,[9]; [16],-72%
same,growth inhibition,[9]; [17],-13%
same,growth inhibition,[9]; at 50.0 µM,70.4% (active)
same,growth inhibition,[10]; at 1.2 µM,-15%
same,growth inhibition,[10]; at 3.7 µM,-5%
same,growth inhibition,[10]; [16],-59%
same,growth inhibition,[10]; at 11.0 µM,9%
same,growth inhibition,[10]; at 33.0 µM,37%
same,growth inhibition,[10]; [17],62%
same,growth inhibition,[10]; at 50.0 µM,93.8% (active)
same,growth inhibition,[10]; at 100.0 µM,80% (active)
same,growth inhibition,[11]; at 1.2 µM,-3%
same,growth inhibition,[11]; at 3.7 µM,-4%
same,growth inhibition,[11]; at 11.0 µM,-7%
same,growth inhibition,[11]; at 33.0 µM,10%
same,growth inhibition,[11]; at 100.0 µM,52%
same,growth inhibition,[12]; at 1.2 µM,4%
same,growth inhibition,[12]; at 3.7 µM,-12%
same,growth inhibition,[12]; at 11.0 µM,-11%
same,growth inhibition,[12]; at 33.0 µM,5%
same,growth inhibition,[12]; at 100.0 µM,55%
same,growth inhibition,[13]; at 1.2 µM,-3%
same,growth inhibition,[13]; at 3.7 µM,-11%
same,growth inhibition,[13]; at 11.0 µM,-5%
same,growth inhibition,[13]; at 33.0 µM,27%
same,growth inhibition,[13]; at 100.0 µM,69%
same,growth inhibition,[14]; [16],-125%
same,growth inhibition,[14]; [17],9%
same,growth inhibition,[14]; at 50.0 µM,96.8% (active)
same,growth inhibition,[15]; at 1.2 µM,-5%
same,growth inhibition,[15]; at 3.7 µM,-4%
same,growth inhibition,[15]; at 11.0 µM,-1%
same,growth inhibition,[15]; at 33.0 µM,19%
same,growth inhibition,[15]; at 100.0 µM,61%
Cc1cc(C)nc(NS(=O)(=O)c2ccc(Nc3c4ccccc4nc4c(C(=O)NCCO)cccc34)cc2)n1,growth inhibition,[1]; at 1.2 µM,-1%
same,growth inhibition,[1]; at 3.7 µM,-2%
same,growth inhibition,[1]; at 11.0 µM,-2%
same,growth inhibition,[1]; at 33.0 µM,-35%
same,growth inhibition,[1]; at 100.0 µM,-9%
same,growth inhibition,[3]; at 1.2 µM,0%
same,growth inhibition,[3]; at 3.7 µM,-1%
same,growth inhibition,[3]; at 11.0 µM,-2%
same,growth inhibition,[3]; at 33.0 µM,-1%
same,growth inhibition,[3]; at 100.0 µM,32%
same,growth inhibition,[4]; at 1.2 µM,-1%
same,growth inhibition,[4]; at 3.7 µM,1%
same,growth inhibition,[4]; [16],-17%
same,growth inhibition,[4]; at 11.0 µM,6%
same,growth inhibition,[4]; at 33.0 µM,25%
same,growth inhibition,[4]; [17],91% (active)
same,growth inhibition,[4]; at 50.0 µM,39.2%
same,growth inhibition,[4]; at 100.0 µM,68%
same,growth inhibition,[5]; at 1.2 µM,-1%
same,growth inhibition,[5]; at 3.7 µM,-1%
same,growth inhibition,[5]; [16],-13%
same,growth inhibition,[5]; at 11.0 µM,1%
same,growth inhibition,[5]; at 33.0 µM,3%
same,growth inhibition,[5]; [17],6%
same,growth inhibition,[5]; at 50.0 µM,3.4%
same,growth inhibition,[5]; at 100.0 µM,24%
same,growth inhibition,[6]; at 1.2 µM,0%
same,growth inhibition,[6]; at 3.7 µM,1%
same,growth inhibition,[6]; at 11.0 µM,4%
same,growth inhibition,[6]; at 33.0 µM,9%
same,growth inhibition,[6]; at 100.0 µM,26%
same,growth inhibition,[7]; [16],-9%
same,growth inhibition,[7]; [17],56%
same,growth inhibition,[7]; at 50.0 µM,-10.7%
same,growth inhibition,[8]; at 1.2 µM,0%
same,growth inhibition,[8]; at 3.7 µM,-3%
same,growth inhibition,[8]; at 11.0 µM,-3%
same,growth inhibition,[8]; at 33.0 µM,-2%
same,growth inhibition,[8]; at 100.0 µM,10%
same,growth inhibition,[9]; [16],16%
same,growth inhibition,[9]; [17],6%
same,growth inhibition,[9]; at 50.0 µM,81.2% (active)
same,growth inhibition,[10]; at 1.2 µM,0%
same,growth inhibition,[10]; at 3.7 µM,0%
same,growth inhibition,[10]; [16],-17%
same,growth inhibition,[10]; at 11.0 µM,2%
same,growth inhibition,[10]; at 33.0 µM,0%
same,growth inhibition,[10]; [17],2%
same,growth inhibition,[10]; at 50.0 µM,0%
same,growth inhibition,[10]; at 100.0 µM,16%
same,growth inhibition,[11]; at 1.2 µM,-1%
same,growth inhibition,[11]; at 3.7 µM,-2%
same,growth inhibition,[11]; at 11.0 µM,-2%
same,growth inhibition,[11]; at 33.0 µM,-2%
same,growth inhibition,[11]; at 100.0 µM,27%
same,growth inhibition,[12]; at 1.2 µM,-3%
same,growth inhibition,[12]; at 3.7 µM,-2%
same,growth inhibition,[12]; at 11.0 µM,0%
same,growth inhibition,[12]; at 33.0 µM,-1%
same,growth inhibition,[12]; at 100.0 µM,30%
same,growth inhibition,[13]; at 1.2 µM,-3%
same,growth inhibition,[13]; at 3.7 µM,-1%
same,growth inhibition,[13]; at 11.0 µM,1%
same,growth inhibition,[13]; at 33.0 µM,2%
same,growth inhibition,[13]; at 100.0 µM,30%
same,growth inhibition,[14]; [16],-8%
same,growth inhibition,[14]; [17],44%
same,growth inhibition,[14]; at 50.0 µM,65.3%
same,growth inhibition,[15]; at 1.2 µM,-4%
same,growth inhibition,[15]; at 3.7 µM,-1%
same,growth inhibition,[15]; at 11.0 µM,0%
same,growth inhibition,[15]; at 33.0 µM,7%
same,growth inhibition,[15]; at 100.0 µM,30%
